The structures appear in SMILES notation. The campaign covered roughly 410,000 compounds. About 6,400 (1.6%) were called active. Roughly 20% stayed inconclusive and do not appear here. Calls follow the shape of the dose curve; as a rule, active = well fitted inhibition curve with a large enough effect; inconclusive = small, poorly fitted or top-dose-only effect; inactive = no such curve, though single readings can be large or run the other way. Shown is part of a subset that was picked to be rich in actives. Entries that show only a call come without a potency.
Potency is read from the fitted curve at half-maximal effect.

In the experiment the target is Glucagon-like peptide 1 receptor (Homo sapiens) (UniProt P43220). Briefly: qHTS of GLP-1 Receptor Inverse Agonists (Inhibition Mode). Also: nearly all actives have a fitted effect of over 55% in size. To be noted: HEK293 GLP-1R CRE-luciferase, luminescence, 24 h, GLP-1R form is constitutively active; series mostly up to 38.3 µM. The gist of the method: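 GLP-1R inverse agonism mode: basal reporter luminescence in engineered HEK293 cells measured after one day of compound exposure at 37 deg C, with a 12 min room-temperature detection step.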
Sequence of Glucagon-like peptide 1 receptor (Homo sapiens) (P43220 whole entry, looked up): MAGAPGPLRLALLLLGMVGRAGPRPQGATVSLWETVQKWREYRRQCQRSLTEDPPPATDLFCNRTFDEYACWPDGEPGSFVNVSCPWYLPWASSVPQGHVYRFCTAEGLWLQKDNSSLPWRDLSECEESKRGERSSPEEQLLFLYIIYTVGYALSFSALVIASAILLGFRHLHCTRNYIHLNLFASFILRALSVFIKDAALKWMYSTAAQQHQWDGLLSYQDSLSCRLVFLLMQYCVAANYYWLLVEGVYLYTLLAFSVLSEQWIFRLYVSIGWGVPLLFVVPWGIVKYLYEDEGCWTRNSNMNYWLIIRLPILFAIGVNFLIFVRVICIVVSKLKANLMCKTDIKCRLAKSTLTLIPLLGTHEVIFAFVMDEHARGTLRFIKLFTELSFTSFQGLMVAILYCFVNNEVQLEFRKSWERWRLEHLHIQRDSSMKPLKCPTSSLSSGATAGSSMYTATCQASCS
For `COc1ccc(C(=O)ON=C2c3ccccc3-c3ccccc32)cc1OC`, the Potency entry was “inactive”.

In the case of `O=C(NC1(C(F)(F)F)N=C(c2ccccc2)N(C2CCCCC2)C1=O)c1ccccc1F` (configuration not stated), the Potency was 11.2 µM (active).

`C[C@H]1Cn2cnc(C(=O)N[C@H](C)c3ccccc3)c2C(=O)N1`: the Potency result is “inactive”. Under `COC(=O)C[C@@H]1C=C[C@@H](NS(=O)(=O)c2cccc(OC)c2)[C@@H](CO)O1` stands “inactive”; under `O=C(COC(=O)c1cncc(Br)c1)Nc1ccc(S(=O)(=O)N2CCOCC2)cc1`, “inactive”. For `N#Cc1nc(N)nc(N(c2ccccc2)c2ccccc2)n1`, the Potency is 12.6 µM (active). Under `C[C@@H]1CN([C@H](C)CO)C(=O)c2cc(-c3ccc(F)cc3)cnc2O[C@H]1CN(C)C(=O)c1ccc(F)cc1` stands “inactive”.

Take `O=C(Nc1cc(C(F)(F)F)ccc1Cl)c1nc2ccccc2nc1N1CCCCC1`: the Potency entry was “inactive”.

With `Cc1ccc([C@H]2N[C@]3(CCCN(Cc4ccccc4)C3=O)[C@H]3C(=O)N(Cc4ccccc4)C(=O)[C@@H]23)cc1`, the Potency entry was “inactive”.

Regarding `CC(C)N(C(=O)[C@H]1C[C@H](CC(=O)NCCC2=CCCCC2)C(=O)N2CCc3c([nH]c4cc(CCC(=O)N(C)C)ccc34)[C@]12C)C(C)C`, the Potency result was “inactive”. Under `C[C@H]1CN([C@@H](C)CO)C(=O)CCCn2nncc2CO[C@@H]1CN(C)S(=O)(=O)c1cccc(C#N)c1` stands “inactive”; under `O=S1(=O)CC(N2CCN(CCO)CC2)CN1C1CCCC1` (configuration not stated), “inactive”. With `CCc1oc(-c2ccc(OC)cc2)c(C(=O)OCCCCCO)c1C(C)OCCO` (configuration not stated) the entry was “inactive”.

As for `CC(C)c1cc(Cn2c3ccccc3c(=O)n2C(C)Cn2cc(C3CC3)nn2)on1` (configuration not stated), the Potency entry was “inactive”. Under `Cc1ccc(S(=O)(=O)N2C[C@H]3C(=O)C[C@@H](c4cccc5ccccc45)N(S(=O)(=O)c4ccc(C)cc4)[C@H]3C[C@H]2c2ccc(Cl)cc2)cc1` stands “inactive”; under `Cc1cc(C)c(S(=O)(=O)NN=C2c3ccccc3[C@H]3Cc4csc[n+]4[C@@H]23)c(C)c1`, “inactive”; under `CC(C)c1ccc2c(c1)c(SC(C)(C)C)c(CC(C)(C)C(=O)O)n2Cc1ccc(Cl)cc1`, 2.82 µM (active). Under `C[C@H](CO)N1C[C@H](C)[C@@H](CN(C)C(=O)C2CCCCC2)OCc2cnnn2CCCC1=O` stands “inactive”; under `COc1ccc2sc(-c3ccc(S(C)(=O)=O)cc3)c(-c3ccc(C(N)=O)cc3)c2c1`, “inactive”; under `CC(NC(=O)CCc1cn(Cc2ccccc2Cl)c2ccccc12)c1ccccc1` (configuration not stated), “inactive”. As to `Cc1cc(C(=O)NNC(=O)c2ccccc2O)c(C)o1`, the Potency result was “inactive”. With `CC1(Oc2ccc(Cl)cc2)CCN(Cc2csc3ccccc23)C1` (configuration not stated) the entry was “inactive”. Under `O=C1c2ccccc2S(=O)(=O)N1Cc1c(F)cccc1Cl` stands “inactive”. Under `C[C@H]1CN([C@@H](C)CO)C(=O)c2cc(Br)cnc2O[C@H]1CN(C)S(=O)(=O)c1cccs1` stands “inactive”; under `O=C(COC(=O)c1ccc(S(=O)(=O)N2CCCCCC2)cc1)Nc1ccccc1C(F)(F)F`, “inactive”; under `CCCCNC(=S)N/N=C1\CCCCc2ccccc21`, 11.2 µM (active).

With `CCc1cc(C(=O)N(CC)CC(=O)Nc2c(F)cccc2F)sc1C`, the Potency entry is “inactive”. With `Cc1cc(-n2nc(C)cc2C)n2nc(C)c(-c3ccccc3)c2n1` the entry was “inactive”; with `CC(C)c1cc(C(=O)N(C)C2CCCN(Cc3ccccc3F)C2)n(C)n1` (configuration not stated), “inactive”.

On to `CC1(Oc2cccc(F)c2)CCN(Cc2ccccc2OC(F)F)C1` (configuration not stated), for which the Potency entry is “inactive”. With `N#C/C(=C(/O)Cc1cccc2ccccc12)c1nc2ccccc2s1` the entry was “inactive”. Under `CN1c2ccc([N+](=O)[O-])cc2C(C)(C)C12C=Cc1cc(C(=O)O)ccc1O2` (configuration not stated) stands “inactive”; under `CCOC(=O)C1(CCOc2ccccc2)CCN(Cc2ccc(C#CCCO)cc2)CC1`, 7.94 µM (active); under `CC1(C(=O)NS(=O)(=O)c2ccc(C#N)cc2)CCN1C(=O)CC1CCCC1` (configuration not stated), “inactive”. With `Cc1cc(C)c2nc(N(CCN(C)C)C(=O)/C=C/c3cccs3)sc2c1` the entry was “inactive”. Regarding `Cn1cnc(S(=O)(=O)N2C[C@@H](O)COC[C@@H]3O[C@H](CC(=O)NC4CCC4)CC[C@H]32)c1`, the Potency entry is “inactive”. With `CNc1cc(-c2c(OC)cccc2OC)ncn1` the entry was “inactive”. `CC(=O)Nc1cnc(-c2ccc(O)cc2C)cn1`: the Potency entry was “inactive”. With `CCCCn1nnnc1C1(C)CCC(=O)N1Cc1ccc(OC)c(OC)c1` (configuration not stated) the entry was “inactive”; with `COC(=O)C[C@H]1C[C@@H]2c3cc(N(C)C)ccc3O[C@@H]2[C@H](CO)O1`, “inactive”; with `CC1C(=O)N(Cc2cn(Cc3ccco3)nn2)CCS(=O)(=O)N1Cc1ccc(-c2cccc(CO)c2)cc1` (configuration not stated), “inactive”. With `CN(C)CCCN(C(=O)c1ccc(S(=O)(=O)N2CCCCCC2)cc1)c1nc2cc3c(cc2s1)OCCO3` the figure was 11.2 µM (active); with `CCOc1ccccc1NC(=O)CCS(=O)(=O)c1cccc2nsnc12`, “inactive”.

With `CC(C)NC(=O)C1(C)CCCCN1Cc1cccc(C(F)(F)F)c1` (configuration not stated), the Potency result is “inactive”. Regarding `Cc1[nH]c2ccccc2c1C(=O)C(C)Sc1nnc(C2CC2)o1` (configuration not stated), the Potency result is “inactive”. Under `O=C(OCCOc1ccccc1Cl)c1cc(S(=O)(=O)N2CCCCC2)ccc1N1CCOCC1` stands 4.47 µM (active); under `N#Cc1ccc(Oc2cc(C(F)(F)F)nc(-c3ccccn3)n2)cc1`, “inactive”.

As for `Cc1cccc(NS(=O)(=O)c2ccc(C)c(C(=O)NCC(c3ccccc3)N(C)C)c2)c1` (configuration not stated), the Potency is 3.98 µM (active). Under `CCN(CC)CCN(C(=O)c1cccc([N+](=O)[O-])c1)c1nc2ccc(OC)cc2s1` stands “inactive”; under `CN1/C(=c2/s/c(=C3/C(=O)N(c4ccccc4)NC3=Nc3ccccc3)n(C)c2=O)C(C)(C)c2ccccc21`, 1.41 µM (active); under `CC(=O)NN=C(C)c1ccc(NC(=O)C2CC2)cc1`, “inactive”. With `CCNC(=O)CN(c1ccc(C)cc1)S(=O)(=O)c1ccc(SC)cc1` the entry was “inactive”; with `CC(C)Oc1c(Br)cc(Br)cc1/C=N/NC(N)=S`, 2.51 µM (active). With `CC(C)n1c(SCC(=O)Nc2ccccc2N2CCCCC2)nc2c1c(=O)n(C)c(=O)n2C`, the Potency result was “inactive”. With `COc1ccc(CN2CCn3ncc(C(=O)Nc4ccc(Cl)cc4Cl)c3C2=O)cc1`, the Potency result was “inactive”. With `COc1ccc(S(=O)(=O)N2CCN(CC(=O)N3CCNC3=O)CC2)cc1OC` the entry was “inactive”. Take `CC(=O)Nc1ccc(NC(=O)CSCc2cnn(-c3ccccc3)c2-n2cccc2)cc1`: the Potency result was “inactive”. With `Cc1cn([C@H]2C[C@H](O)[C@@H](/C=C/C(=O)NCCCc3ccccc3)O2)c(=O)[nH]c1=O` the entry was “inactive”; with `Cc1cc2oc(=O)cc(CN(C)Cc3ccccc3)c2cc1Cl`, “inactive”; with `CC(=O)Nc1cccc(-c2cc3nc(NCc4cccnc4)n(C)c(=O)c3s2)c1`, “inactive”. Under `COc1ccc(CNCCCO)cc1OC` stands “inactive”; under `CCOc1cccc(-n2nnnc2-c2ccc(OC)cc2)c1`, 2.51 µM (active).

Turning to `Cc1cc(S(=O)(=O)Nc2ccc(C(=O)NCC(c3ccco3)N3CCCC3)cc2)ccc1F` (configuration not stated), the Potency entry is “inactive”. In the case of `C=CCOC(=O)C1=C(C)NC(C)=C(C(=O)OCC=C)C1c1cccs1`, the Potency is 10 µM (active). With `Cc1nnsc1C(=O)NCc1c(F)cccc1Cl` the entry was “inactive”; with `C[C@H]1CN([C@@H](C)CO)C(=O)CCCn2cc(nn2)CO[C@@H]1CN(C)S(=O)(=O)c1ccccc1C#N`, “inactive”; with `Cc1ccn(CC(=O)NC2CCCN(Cc3ccccc3F)C2)n1` (configuration not stated), “inactive”. Under `O=C(NCc1ccco1)c1cccc(-c2ccc3nncn3c2)c1` stands “inactive”. With `c1ccc(Nc2nc(N3CCOCC3)c3ccccc3n2)cc1` the figure was 10 µM (active). In the case of `CCc1noc(C)c1C(=O)Nc1nc2ccc(OC)cc2s1`, the Potency entry was “inactive”. With `CCCNC(=O)C1(C)CCN(C(=O)c2cc(F)ccc2C)C1` (configuration not stated) the entry was “inactive”; with `Cc1ccc(S(=O)(=O)NC(=O)Nc2nc(-c3ccc(F)c(F)c3)cs2)cc1`, “inactive”. With `CC1=NN(C(=O)Cc2ccc(C)cc2)C(O)(c2cccnc2)C1` (configuration not stated) the entry was “inactive”; with `CCNC(=O)c1cc2c(c(-c3cccc(-c4cncnc4)c3)n1)[C@H](CCO)N(C(C)=O)C2`, “inactive”.

In the case of `COc1ccccc1-c1sc2ccccc2c1-c1ccc(C(C)=O)cc1`, the Potency was 10 µM (active).

As to `Clc1ccc(-c2cccc3nccn23)cc1`, the Potency result was “inactive”. With `Cc1cccc(C)c1-n1nnnc1C1(C)CCC(=O)N1CCOc1ccccc1` (configuration not stated) the entry was “inactive”; with `CC1(C)OC(=O)C2=C(C[C@@H](C3CC3)O[C@H]2c2ccc(Cl)cc2)O1`, “inactive”; with `Nc1nonc1-n1nnc(C(=O)N/N=C/c2c[nH]c3ccccc23)c1-c1ccccc1`, 12.6 µM (active).

For `O=C1Nc2ccccc2-n2nnnc2C1N1CCN(c2cccc(C(F)(F)F)n2)CC1` (configuration not stated), the Potency result is “inactive”. Under `CCN1C[C@@H]2[C@@H]3C(=O)N(Cc4ccccc4)C(=O)[C@@H]3[C@](C)(C1=O)N2C(=O)c1ccc(C(C)(C)C)cc1` stands “inactive”.

For the compound `COc1c(C)cc(C(O)c2ncc(-c3cccc(C(F)(F)F)c3)[nH]2)cc1C` (configuration not stated), the Potency is 12.6 µM (active). Under `Cc1cccc(C)c1NC(=O)CN1CCN(c2ccc(F)cc2)CC1` stands “inactive”; under `CCSc1ncc(Cl)c(C(=O)Nc2c(C(=O)c3ccccc3)oc3ccccc23)n1`, “inactive”. Under `CC1(C(=O)NS(=O)(=O)Cc2cccc(Cl)c2)CCN1C(=O)Cc1ccccc1` (configuration not stated) stands “inactive”; under `Cc1ccc(S(=O)(=O)N(CCc2ccccc2)c2ccc3c(c2)C2CC3CCN2C(=O)OCc2ccccc2)cc1` (configuration not stated), “inactive”; under `Cn1cc(CCC(=O)N2CCCC(C(=O)c3ccc(C(C)(C)C)cc3)C2)cn1` (configuration not stated), 10 µM (active).

Regarding `CCC1(CC)Cc2ccccc2-c2nc3ccccc3c(=O)n21`, the Potency was 8.91 µM (active). Under `CC(Nc1nc(N2CCN(CCO)CC2)nc2ccccc12)c1ccccc1` (configuration not stated) stands 4.47 µM (active).

Consider `C/C(COc1ccccc1)=N\NC(=O)c1nnn(-c2nonc2N)c1-c1ccc(C)cc1`, for which the Potency entry is “inactive”. Under `C=C1C(=O)[C@]23C[C@H]1CCC2[C@@]1(C)C(C[C@@H]3O)[C@](C)(C(=O)O)CC[C@@H]1O` (some centres not stated) stands “inactive”; under `CCOC(=O)c1[nH]ncc1CN1CCCC(C(=O)c2ccc(OC)cc2C)C1` (configuration not stated), “inactive”; under `Cc1cccc(C(=O)OCC(=O)Nc2sccc2C(N)=O)c1C`, “inactive”.

For `COc1ccc(Cl)cc1-n1c(C)cc(C(=O)OCC(=O)N2CC(=O)Nc3ccccc32)c1C`, the Potency is 10 µM (active). Under `CNc1cnc(-c2cc(OC)c(OC)c(OC)c2)cn1` stands “inactive”; under `CCNC(=S)Nc1cccc(Cl)c1C`, “inactive”; under `Cc1ccc(C(=O)N2CCCC2)c(F)c1F`, “inactive”.

The values above are taken from PubChem BioAssay AID624417 (National Center for Advancing Translational Sciences (NCATS), 2012).
